PubChem BioAssay AID623946 (Vanderbilt Specialized Chemistry Center, 2012)
Calls of active or inactive are those of the source.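 Rule for the calls: active = compounds whose rat M5 calcium response changes with dose, giving a fitted curve judged by the depositor; inactive = the rest, with no dose-dependent response.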

Each molecule was assayed against Muscarinic acetylcholine receptor M5 (Rattus norvegicus) (UniProt P08911) (assay: off-target potentiation of rat M5 ACh response – CHO-K1 cells, calcium fluorescence, ACh EC20, selectivity assay for M4 PAM optimization project, SAR follow-up (AID 623946)). Details: CHO-K1 rM5, calcium fluorescence; series mostly up to 30 µM; % ACh max response: at the top concentration.
Sequence of Muscarinic acetylcholine receptor M5 (Rattus norvegicus) (P08911 whole entry, looked up): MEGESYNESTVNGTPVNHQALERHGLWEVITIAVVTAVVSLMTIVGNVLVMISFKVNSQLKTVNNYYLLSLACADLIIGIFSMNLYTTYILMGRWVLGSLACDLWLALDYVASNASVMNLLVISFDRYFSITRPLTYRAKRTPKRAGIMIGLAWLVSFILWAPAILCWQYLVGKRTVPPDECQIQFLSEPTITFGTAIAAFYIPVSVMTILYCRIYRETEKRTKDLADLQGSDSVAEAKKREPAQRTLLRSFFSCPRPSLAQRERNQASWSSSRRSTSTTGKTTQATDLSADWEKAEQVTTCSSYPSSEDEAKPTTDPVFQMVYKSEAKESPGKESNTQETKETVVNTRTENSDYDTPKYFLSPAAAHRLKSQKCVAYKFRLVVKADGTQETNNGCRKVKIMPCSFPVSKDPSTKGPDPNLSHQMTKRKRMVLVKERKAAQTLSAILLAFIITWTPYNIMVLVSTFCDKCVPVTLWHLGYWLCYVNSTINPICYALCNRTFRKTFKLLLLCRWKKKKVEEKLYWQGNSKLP

outcome, inactive:
Cc1nc2sc(C(=O)NCc3ccncc3)c(N)c2c(C)c1Cl
Cc1nc2sc(C(=O)NCc3cccnc3)c(N)c2c(C)c1Cl
Cc1nc2sc(C(=O)NCc3ccc4c(c3)OCO4)c(N)c2c(C)c1Cl
Cc1nc2sc(C(=O)NCc3ccccc3)c(N)c2c(C)c1Cl

% ACh max response, inactive:
Cc1nc2sc(C(=O)NCc3nccs3)c(N)c2c(C)c1Cl 18.3
COc1ccc(C)c2sc(NC(=O)c3ccncc3)nc12 16
Cc1nc2sc(C(=O)NC3CC3)c(N)c2c(C)c1Cl 17.9
Cc1nc2sc(C(=O)NCc3ccncn3)c(N)c2c(C)c1Cl 15.2
Cc1nc2sc(C(=O)NCCc3ccncc3)c(N)c2c(C)c1Cl 19.3
Cc1nc2sc(C(=O)NCc3cccc(F)c3F)c(N)c2c(C)c1Cl 16.2
